Measured values taken from PubChem BioAssay (NCI).
This is part of a sample that, as a whole, favours compounds with a hit. Of some 83,000 tested, about 20% had one in any assay.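 Each cell line was grown in a 96-well plate and treated with one concentration of compound for 48 hours. Values below 10 were considered active.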 Active and inactive are the calls of the source.

system: NCI-H460 lung; assay: NCI-60 one-dose screen, 48 h (100 = growth as untreated, 0 = no growth, -100 = all killed); details: 10 µM unless noted
Description: Growth inhibition of the NCI-H460 human Non-Small Cell Lung tumor cell line is measured as a screen for anti-cancer activity. Cells are grown in 96 well plates and exposed to the test compound for 48 hours. Compounds are tested at a single concentration, which is 10^-5 M for most compounds. The reported endpoint is percent growth (GI% or GIPRCNT), where numbers from 0 - 100% represent growth inhibition, and numbers from -100% - 0 represent cell death. For example, a value of 40 represents 60% growth inhibition. A value of 0 means no net growth occurred over the course of the experiment. A value of -40 indicates 40% of cells at the beginning of the experiment died by the end of the experiment. A value of -100 means all cells are dead at the end of the experiment.
NCI-60 Human Tumor Cell Lines Screen was performed using the standard one-dose NCI protocol, which is described in more detail at https://dtp.cancer.gov/discovery_development/nci-60/default.htm.
Compounds with GIPRCNT values below 10 were considered active. Activity score was based on GIPRCNT using the following formula: […]
Score is 0 for GIPRCNT values of 100 or above, 50 for GIPRCNT values of 0, and 100 for GIPRCNT values of -100.

Structure (SMILES) | growth
N/N=C(\N)c1c(N)nc(=S)[nH]c1-c1ccc(Cl)cc1Cl | 116% (inactive)
Cc1cccc(-c2nc(Nc3ccc(C)c(S(N)(=O)=O)c3)c3ccccc3n2)c1 | 19% (inactive)
CCOC(=O)C1=C(N)N(c2ccccc2)C2=C(C(=O)CC(C)(C)C2)C1c1ccc([N+](=O)[O-])cc1 (stereo not given) | 89.8% (inactive)
O=C(/C=C/c1ccc(-c2ccccc2)cc1)c1nc2ccccc2n1Cc1ccc(Br)cc1 | 16.8% (inactive)
COc1ccc(C(=O)/C=C/c2ccc(Oc3nc(Nc4ccc(F)cc4)nc(N(C)C)n3)c(OC)c2)cc1 | 26.2% (inactive)
CCCS(=O)(=O)N1CCCC(C(=O)Nc2nc3ccc(NC(=O)c4ccc(F)c(OC)c4F)cc3s2)C1 (stereo not given) | 55.9% (inactive)
CCN1C(=O)/C(=N\N=C(/C)c2ccc3c(c2)Nc2ccccc2S3)c2cc(Cl)ccc21 | 63.4% (inactive)
CSc1ccccc1NC(=O)c1ccc2nnn(/C(C#N)=C/c3ccccn3)c2c1 | -44% (active)
C#CCOc1ccc(/C=N/Nc2nc(-c3cc4cc(Br)ccc4oc3=O)cs2)cc1OC | 43.4% (inactive)
CN1CCN(c2ccc3c(c2)nc(NNC(=O)c2ncccn2)c2cccn23)CC1 | 3.42% (active)
COc1cc(C2CC(c3cc(OC)c(OC)c(OC)c3)=Nc3c(N)nc(N)nc3N2)ccc1Oc1nc(NCCO)nc(N2CCOCC2)n1 (stereo not given) | 106% (inactive)
CCN(CC)c1ccnc(CNCCSC(c2ccccc2)(c2ccccc2)c2ccc(C)cc2)c1 | -79.6% (active)
COc1ccc(NC(=O)Cn2c(/C=C/c3cccc([N+](=O)[O-])c3)nc3ccccc3c2=O)cc1 | 63% (inactive)
CCN(CC)c1ccnc(CNCCSC(c2ccccc2)(c2ccccc2)c2ccc(OC)cc2)c1 | -87.3% (active)
CCOC(=O)c1ccc(Nc2nc(NN)nc(-c3ccc(OC)cc3)c2C#N)cc1 | 109% (inactive)
CCOC(=O)C1=C(N)N(c2ccccc2)C2=C(C(=O)CC(C)(C)C2)C1c1ccc(Cl)cc1Cl (stereo not given) | 18.3% (inactive)
CCCCCCn1c(O)c(N=Nc2nc(-c3cc4ccccc4oc3=O)cs2)c2ccccc21 | 5.99% (active)
C=C1CC[C@@H]2[C@]3(C)COC(c4cn(-c5ccccc5)nc4-c4cccc([N+](=O)[O-])c4)O[C@@H]3CC[C@@]2(C)[C@@H]1C/C=C1/C(=O)OC[C@H]1O (stereo not given in full) | 2.24% (active)
Nc1nc(C(F)(F)F)cs1 | 107% (inactive)
COc1ccc(C(=O)/C=C/c2cc3c(cc2Br)OCO3)cc1S(N)(=O)=O | -0.316% (active)

Structure (SMILES) | growth
COc1cccc(/C=C/C(=O)c2ccc(OC)c(S(N)(=O)=O)c2)c1 | 16.2% (inactive)
S=C(NCCc1ccccc1)Nc1ccc(OCc2nc3ccccc3[nH]2)cc1 | 108% (inactive)
Cn1cc(-c2cc(N)n3nc(-c4cn(C)c5ncc(Br)cc45)cc3n2)c2cc(Br)cnc21 | -65.6% (active)
COc1ccc(NC(=O)Cn2c3c(sc2=O)[C@H]2[C@@H](O)[C@@H](O)[C@H](O)[C@@H]2CS3)cc1 | 108% (inactive)
C=CC[N+](C)(C)CCn1c2ccccc2c2nc3cc(C)c(C)cc3nc21 | 104% (inactive)
Cc1ccccc1[C@H]1C(C(=O)c2ccc(Cl)cc2)C2(N[C@@H]1c1ccccc1)C(=O)Nc1ccccc12 (stereo not given in full) | -45.5% (active)
Cc1cc2c(cc1Cl)C(=O)/C(=C/c1ccc(F)cc1)O2 | 105% (inactive)
O=C(/C=C/c1ccc(O)c(O)c1)NC1CCOC1O (stereo not given) | 116% (inactive)
Cn1cc(NC(=O)c2cc(NC(=O)c3ccc(/C=C/c4ccccc4)cc3)cn2C)cc1C(=O)NCCCN1CCOCC1 | -51.6% (active)
S=C(Nc1ccc(OCc2nc3ccccc3[nH]2)cc1)NC1CCCCC1 | 125% (inactive)
CCCn1cc(-c2nc(Nc3ccc(C(=O)NCCCCNc4cccc5c4C(=O)N(C4CCC(=O)NC4=O)C5=O)cc3)nc3[nH]ccc23)cn1 (stereo not given) | 107% (inactive)
Cc1sc2c(c1C)C(c1ccc(Cl)cc1)=N[C@@H](CC(=O)NCCCCCNC(=O)COc1ccc(C3CCC(=O)NC3=O)cc1)c1nnc(C)n1-2 (stereo not given in full) | 73% (inactive)
CN1CCN(/C(=N\c2sc(-c3ccccc3)nc2-c2ccccc2)c2ccccc2)CC1 | 42.6% (inactive)
Cc1cc(=O)oc2cc(OCCCCOc3ccc(/C=C/C(=O)Nc4ccccc4N)cc3)ccc12 | 45.2% (inactive)
COc1ccc(-c2nc(SCC(C)C)nc(NCCc3c[nH]c4ccccc34)c2C#N)cc1 | 36.6% (inactive)
N#Cc1c(-c2ccccc2Cl)cc(-c2ccc3ccccc3c2)[nH]c1=O | -13.8% (active)
C/C(=N\N=C\c1cc([N+](=O)[O-])ccc1Cl)c1ccc2c(c1)Nc1ccccc1S2 | 9.18% (active)
COc1ccc(-c2nc(SC(C)C)nc(NCCc3c[nH]c4ccccc34)c2C#N)cc1 | 24.1% (inactive)
CN1CCN(c2ccc3c(c2)nc(NNC(=O)c2cnccn2)c2cccn23)CC1 | 2.41% (active)
O=c1oc2ccc(Br)cc2cc1C1=CSc2nc3sc4c(c3c(=O)n2N=C1)CCCC4 | 102% (inactive)
